# Cl transport mod – KCC2 cotransporter modulators, thallium flux, primary screen, cell-based, HEK293 KCC2, FluoZin-2 fluorescence, MLSMR; B-score of Tl+ flux slope (higher = more flux/activation; lower = inhibition) at 10 µM; Solute carrier family 12 member 5 (Homo sapiens), Q9H2X9; 190,000 compounds, 2.2% hits; KCC2 cells, thallium flux FluoZin-2 fluorescence;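 active = thallium flux slope and its plate-corrected score both differing from the plate sample mean at a set confidence after two filtering rounds, in either direction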;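 also: slope of fluorescence scaled to starting intensity during 10 to 20 s after thallium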
# Calpain2 inh – inhibitors of pig calpain II, primary screen, biochemical, fluorogenic peptide substrate, 1536-well; purified calpain II, 30 min; inhibition, % at 16 µM; 220,000 compounds, 0.37% hits; AID 1236, 2008;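 active = inhibition above about 50%, limit read from the data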
# WT yeast gro inh – growth inhibition of WT strain, primary screen, mitochondrial fusion inhibitor project, WT and mutant strains, chemical genetic | inhibition, % at 10 µM | mitochondrial fusion phenotypic screen | 190,000 compounds, 2.1% hits; in the data active = inhibition above about 58%; tested in S. cerevisiae
# L major viab – Leishmania major promastigote growth inhibition, primary screen; inhibition, % at 10 µM; AID 1063, 2008; 200,000 compounds, 9% hits; Leishmania major promastigotes, resazurin fluorescence viability; in the data active = inhibition above about 50%;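 also: promastigotes grown with compound for 44 hours at 28 °C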
# ROMK primary – ROMK potassium channel modulators, primary screen, cell-based, thallium flux, MLSMR library. ATP-sensitive inward rectifier potassium channel 1 (Homo sapiens), P48048. Tet-inducible ROMK, thallium flux fluorescence; actives lie on both sides. B-score at 10 µM. 130,000 compounds, 2% hits. AID 1918, 2009;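 active = signal ratio slope over the read window, or its plate-corrected B-score, at least 3 SD from the plate mean, either direction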;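 also: B-score of the F/F0 ratio slope over 7 to 12 s after thallium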
# Target sequence (P48048 whole entry, looked up): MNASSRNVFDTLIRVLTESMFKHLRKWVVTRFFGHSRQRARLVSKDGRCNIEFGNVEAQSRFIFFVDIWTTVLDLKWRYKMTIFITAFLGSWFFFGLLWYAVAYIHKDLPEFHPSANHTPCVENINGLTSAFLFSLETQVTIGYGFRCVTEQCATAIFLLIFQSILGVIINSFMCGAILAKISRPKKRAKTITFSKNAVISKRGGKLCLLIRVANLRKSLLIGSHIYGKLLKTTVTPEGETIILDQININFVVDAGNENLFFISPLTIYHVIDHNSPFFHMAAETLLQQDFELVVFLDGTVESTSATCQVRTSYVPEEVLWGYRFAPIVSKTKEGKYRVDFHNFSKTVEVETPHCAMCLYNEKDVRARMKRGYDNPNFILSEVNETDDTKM
# Numbers without * were called inactive; i = inactive; · = not tested or not shown. Sampled rows, rich in hits. Any-hit rate of the full collection: about 12%.
SMILES,Cl transport mod,Calpain2 inh,WT yeast gro inh,L major viab,ROMK primary
COc1cc2c(-c3ccc(O)cc3)nc3c(c(C)nn3-c3ccccc3)c2cc1OC,0.016,-138,10,63*,-0.7
Cc1ccc(N2C(=O)C3C4C=CC(CNC(=S)Nc5ccc(F)cc5)(O4)C3C2=O)cc1 (stereo not drawn),0.32,11,-5,67*,-0.4
Cc1cc(=O)[nH]c(SCC(=O)Nc2nc3ccccc3s2)n1,-1.1,-1,-5,1,0.052
COc1ccc(NC(=O)CN2CCN(c3nc(-c4cccc(OC)c4)cs3)CC2)cc1,1.1,11,24,6,-1.3
COc1cccc(/C=N/NC(=O)c2cccc([N+](=O)[O-])c2)c1OS(=O)(=O)c1ccccc1,0.03,-42,-7,100*,·
CCOc1cnn(-c2cc(Oc3ccc(C)cc3)ncn2)c(=O)c1Cl,-1,3,5,-2,1.7
NNC(=O)c1ccc2nc(-c3ccc(Br)cc3)cn2c1,-0.25,-35,71*,54*,0.1
C=CCn1c(CNC(=O)c2cccs2)n[nH]c1=S,-0.097,0,10,-6,·
CN1CCN(S(=O)(=O)c2cccc(C(=O)Nc3ccccc3N3CCOCC3)c2)CC1,0.21,-22,-4,4,·
CC1Cc2ccccc2N1C(=O)C1CCCN(S(=O)(=O)c2cccc3nsnc23)C1 (stereo not drawn),-0.11,55*,17,46,-3.1*
CN1C2C=C3C(C#N)=C(N)C(C#N)(C#N)[C@@H](c4cccs4)C3C1CC2 (stereo partly drawn),0.0014,-10,8,22,-1.2
Cc1ccsc1CN(C)C(=O)CCc1nnc(COc2ccccc2)o1,-2,-30,-12,-7,-0.11
O=C1OCC2=C1C(c1ccc(F)cc1)c1cc3c(cc1N2)OCO3 (stereo not drawn),-0.0097,-238,-4,4,2.8*
O=C(/C=C/c1cccc(F)c1)Nc1ccc(S(=O)(=O)Nc2ncccn2)cc1,-0.084,-14,·,·,·
Cc1ccc(-n2nc3c(c2NC(=O)c2ccc4c(c2)OCO4)CS(=O)C3)cc1 (stereo not drawn),1.3,-17,-11,-3,·
O=C(O)CCC(=O)Nc1ccc(C(=O)OC2CCCCC2)cc1,0.83,15,1,-1,·
CCOCCCNC(=O)NC12CC3CC(CC(C3)C1)C2,0.02,9,58*,-2,·
CN1CCN(NC(=O)C2CC2)CC1,0.27,19,-4,-4,0.69
CN(C)c1nc(N(C)C)n(C(=O)c2cccs2)n1,-0.0088,8,-7,1,-0.19
O=C(Nc1nc2c(s1)CCCC2)c1nn(Cc2ccccc2)c(=O)c2ccccc12,-0.39,4,1,34,·
COc1ccc(C(CC(=O)N2CCCCC2)C(C)C)cc1 (stereo not drawn),-1.6,-3,·,·,·
COC(=O)c1cc(=O)n(Cc2ccco2)c(=Nc2ccc(F)c(Cl)c2)s1,·,1,26,100*,·
CCCN(CCC)C(=S)NC(=O)c1ccc(-c2ccccc2)cc1,·,50*,68*,3,·
O=C1OCC2=C1C(c1ccc(F)cc1)c1cc3c(cc1N2)OCCO3 (stereo not drawn),-1.4,-119,-31,0,1.9
COc1ccc2c(c1)CCC(C)N2S(=O)(=O)c1ccc(C2CNC(=O)C2)cc1 (stereo not drawn),-0.55,25,3,95*,-0.52
SMILES,Cl transport mod,Calpain2 inh,WT yeast gro inh,L major viab,ROMK primary
CN(C)CC/C=C1/c2ccccc2Sc2c(O)cc(Cl)cc21,0.51,-4,5,98*,-0.94
COc1ccc([C@@]2(O)c3c(ccc(CC=C(C)C)c3O)NC(=O)[C@@H]2OC)cc1,-0.61,-18,·,·,·
C/C(=N\NC(=O)c1cccc(F)c1)c1cccc(NC(=O)c2ccc(F)cc2)c1,-0.31,-39,-13,-8,·
O=C(Cn1c(=O)oc2ccccc21)N1CCN(c2ccccc2)CC1,-1.6,-9,3,-1,·
Oc1ccc(/C=N/Nc2nc(N3CCCCCC3)nc(N3CCCCCC3)n2)c(O)c1,-0.31,-77,74*,8,0.18
C=CC(=O)N1C/C=C\C(c2ccc(OC)cc2)N(Cc2ccc(F)cc2)C(=O)C1 (stereo not drawn),-0.36,17,·,·,·
COc1ccc(/C=C/C(=O)Nc2cc(S(=O)(=O)N3CCCCC3)ccc2N2CCCCC2)cc1OC,0.2,-65,13,97*,-0.73
S=c1nc(-c2ccccc2)[nH]n1-c1ccccc1,53*,25,20,-13,6.1*
CCOC(=O)c1c(C)[nH]c2cc(Br)c(O)cc12,-0.008,-13,-1,17,0.15
S=c1[nH]ccn1-c1c(Cl)cccc1Cl,-0.25,-9,·,·,·
CCC(NC(=O)NNC(=O)c1ccncc1)(C(F)(F)F)C(F)(F)F,-0.039,2,·,·,·
CCOc1ccccc1/C=C/C(=O)c1ccc(Cl)cc1,-0.54,26,19,78*,-0.4
O=[N+]([O-])c1ccccc1NC1CCN(Cc2ccccc2)CC1,-2.4,-13,·,·,-1.2
Cc1ccc(CN2CCN(Cc3cnc(C)s3)CC2CCO)cc1 (stereo not drawn),·,17,2,48,·
O=C(CNC(=O)c1ccc(S(=O)(=O)N2CCCC2)cc1)N/N=C/c1c(Cl)cccc1Cl,0.8,-23,-23,83*,-0.14
CC(NC(=O)N(Cc1ccccc1)Cc1ccc2c(c1)OCO2)(C(F)(F)F)C(F)(F)F,1.4,9,2,94*,·
Cc1c(N2C(=O)/C(=C/c3cccc4ccccc34)SC2=S)c(=O)n(-c2ccccc2)n1C,-6.8*,·,·,-5,·
COc1cccc(CNc2ccc(N3CCCCC3)cc2)c1OC,-1.2,16,5,100*,·
Cc1ccc2nc(C(F)(F)F)c(C#N)c(N)c2c1,-0.19,-6,-3,68*,-0.43
COC(=O)c1[nH]c2ccc(C)cc2c1NC(=O)CCN1CCN(C2CCCCC2)CC1,·,-226,11,11,·
O=C(c1ccccc1)c1nc2c(n1O)CCCCC2,i,-11,4,-7,·
CN(CCN1CCOCC1)Cc1nc(-c2ccccc2)no1,-0.042,7,-3,90*,0.071
O=C(NC1=NCCS1)C1CC(=O)N(c2ccc(Cl)cc2)C1 (stereo not drawn),-0.68,-14,0,-4,-1.3
COc1ccc(Cl)cc1S(=O)(=O)N1CCN(Cc2ccc3c(c2)OCO3)CC1,-0.78,-44,65*,72*,·
CC(=O)Nc1ccc(S(=O)(=O)Nc2cccc3[nH]ncc23)cc1,-0.64,51*,-18,-6,-0.18

# Screening data (PubChem BioAssay)
